About 60 (0.1%) of roughly 59,000 compounds were called active. How the calls were made is not given here. Many of the other results were omitted from the sample, so actives are more common in it than they were.
Experiment: qHTS Assay for Spectroscopic Profiling in A488 Spectral Region
Details: compound autofluorescence; max dye equivalency: Compound Type: qHTS ECL - SigmaAldrich, stronger effect = higher value unless noted; outcome: dye equivalency, Compound Type: qHTS ECL - MLSMR unless noted
Text: NIH Molecular Libraries Screening Centers Network [MLSCN]
NIH Chemical Genomics Center [NCGC]
Occasionally, the artifactual effect may originate from the compounds own spectral or other biophysical properties which generally tend to track its assay concentration. Pre-screening/profiling the library with respect to the compounds spectral properties should help one exclude false positives early on. While the most informative fluorescent profiling data set is obtained by performing a full excitation and emission scan of each well by using a monochromator-based plate reader, such an approach is practical only on a very limited scale as scanning each well requires long time. An alternative approach, applied here, is to perform plate reader scans using selected excitation and emission wavelength pairs to generate a multidimensional relational database that correlates compound concentration and the respective relative fluorescence intensity at a given wavelength set. A standard curve of Alexa 488 (A488) present on each plate as six-point concentration series, was used to compute a normalized fluorescence response, termed dye-equivalent concentration, for each compound at each concentration.
NCGC Assay Protocol Summary:
100 mM Tris buffer, pH 8.0
The wells in columns 1 through 4 of a Kalypsys polypropylene 1536-well compound plate were filled with standard solutions of fluorophore corresponding to the spectral region of interest. Solutions of A488 were placed in the following wells: Y1, Z1: 3 mM, Y2, Z2: 300 uM, Y3, Z3: 30 uM, Y4, Z4: zero (DMSO), AA1, AB1: 3 uM, AA2, AB2: 900 nM, AA3, AB3: 300 nM, AA4, AB4: zero (DMSO).
Six uL of buffer were dispensed to 1536-well Greiner black plates. Compounds and dye standards (23 nL) were transferred via Kalypsys PinTool. The plates were incubated for 15 min at room temperature, and then read on ViewLux (Perkin-Elmer) High-throughput CCD imager using 480 nm and 540 nm excitation and emission filter set.
Keywords: NIH Roadmap, MLSCN, MLI, MLSMR, qHTS, NCGC, A488, A-488, Fluorescent Profiling.

outcome, inactive:
CN(C)c1cc2c(Nc3ccc4c(cnn4Cc4ccccc4)c3)ncnc2cn1 inactive [dye equivalency, Compound Type: qHTS ECL - SigmaAldrich]
O=c1c(-c2ccc(F)cc2)nc2cnc(N3CCOCC3)nc2n1-c1ccccc1 inactive [dye equivalency, Compound Type: qHTS ECL - Pharmacopeia]
CCON=C1C(C)(C)C(C)(C)C(C)(C)C1(C)C inactive [dye equivalency, Compound Type: qHTS ECL - NCI]
COc1ccc(-c2nc3cnc(N(C)C)nc3n(Cc3cccs3)c2=O)cc1 inactive [dye equivalency, Compound Type: qHTS ECL - Pharmacopeia]
CN(Cc1ccco1)c1cc(-c2ccccc2C(F)(F)F)ncn1 inactive [dye equivalency, Compound Type: qHTS ECL - Pharmacopeia]
CCNc1ncc2nc(CCc3ccccc3)c(=O)n(-c3ccc(OC)cc3)c2n1 inactive [dye equivalency, Compound Type: qHTS ECL - Pharmacopeia]
CCNC(=O)CN(c1ccc(C)cc1)S(=O)(=O)c1ccc(SC)cc1
Cc1nn(-c2ccccc2)c2c1C(=O)NC(=O)C(C)(C)C2
CNC(=O)n1ccc(C(=O)N2CCCCC2)n1 inactive [dye equivalency, Compound Type: qHTS ECL - DPISMR]
COc1ccc(C2/C(=C(/O)c3ccc(OC(C)C)cc3)C(=O)C(=O)N2CCCN2CCOCC2)cc1 (centres undefined)
COc1ccc(OC)c2c(N)c(C#N)c(C(F)(F)C(F)(F)F)nc12
CCCc1nc2ccccc2c(C(=O)OCc2nnc(-c3cc(OC)c(OC)c(OC)c3)o2)c1CC
Cc1ccc2[nH]c(=O)c(-c3nc4c(C)cccn4c3NCc3ccco3)cc2c1
COc1ccc(-c2nc3cnc(OC)nc3n(Cc3ccc(F)cc3)c2=O)cc1 inactive [dye equivalency, Compound Type: qHTS ECL - Pharmacopeia]
C=CCOc1ccc(C2/C(=C(\O)c3c(C)[nH]c(C(=O)OC)c3C)C(=O)C(=O)N2CCN(C)C)cc1 (centres undefined) inactive [dye equivalency, Compound Type: qHTS ECL - DPISMR]
Cn1c(=S)c2[nH]c(SCCCc3ccccc3)nc2n(C)c1=O inactive [dye equivalency, Compound Type: qHTS ECL - NCI]
CCOc1ccc(-n2c(SC(C)C(=O)OC)nc3c(c2=O)SCC3)cc1 (centres undefined)
COc1ccc(C(=O)N2CCC[C@@]3(CCN(C(=O)NC(C)C)C3)C2)cc1 inactive [dye equivalency, Compound Type: qHTS ECL - Pharmacopeia]
COc1cccc(Cn2c(=O)c(CCc3ccccc3)nc3cnc(N(C)C)nc32)c1 inactive [dye equivalency, Compound Type: qHTS ECL - Pharmacopeia]

— PubChem BioAssay AID591 (National Center for Advancing Translational Sciences (NCATS), 2007)
